Sampled rows, rich in hits. Any-hit rate of the full collection: about 2.1%.
Rpn11 block – inhibitors of human proteasome Rpn11; human 26S proteasome, Ub4-pepOG fluorescence polarization; 20S core pre-blocked with epoxomicin; O00487; inhibition, % at 20 µM; 360,000 compounds, 0.59% hits;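 active means inhibition at 20 µM, scaled to each plate's controls, above about 33%, limit read from the data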
Target sequence (O00487 whole entry, looked up): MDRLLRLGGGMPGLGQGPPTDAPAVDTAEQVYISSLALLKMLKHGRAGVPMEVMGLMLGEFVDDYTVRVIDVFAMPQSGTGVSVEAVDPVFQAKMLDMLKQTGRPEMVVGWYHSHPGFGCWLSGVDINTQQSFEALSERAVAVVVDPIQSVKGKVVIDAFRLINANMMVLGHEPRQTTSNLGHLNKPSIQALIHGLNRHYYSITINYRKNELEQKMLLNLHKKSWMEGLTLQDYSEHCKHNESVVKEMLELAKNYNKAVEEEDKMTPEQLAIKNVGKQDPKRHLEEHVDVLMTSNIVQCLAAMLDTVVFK
TPT1 inh – C. albicans TPT1 enzyme inhibition | recombinant caTPT1, FP RNA substrate dephosphorylation | inhibition, % at 5 µM | 300,000 compounds, 0.81% hits;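 active means inhibition above the mean of all tested compounds plus 3 SD, set per screening campaign, cut at about 24% in these data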;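 further: plate controls were DMSO alone for no effect and ferristatin control at 100 nM for full effect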
Myeloid diff MLP – myeloid differentiation induction. ER-HoxA9 myeloid progenitors, lysozyme-GFP differentiation, flow cytometry. calls only at 10 µM. 360,000 compounds, 1% hits. AID 624256;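 active means normalized GFP-positive differentiation at or above the plate's own cutoff, the solvent-only control mean plus 3 SD; inconclusive means no clear call, values can overlap the other calls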;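 further: cells exposed to compound for four days before flow analysis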
HNF4A DNA FP – change in binding of human HNF4 alpha to DNA; AID 1224865; 360,000 compounds, 0.3% hits; activity change, % at 10 µM; HNF4a-FITC DNA binding, fluorescence polarization, 1 h; P41235; in the data active means activity change above about 30%, passing the limit was not always enough
An asterisk follows results filed as active; i = inactive; u = inconclusive; x = no result shown; + = active, no number.

SMILES	Rpn11 block	TPT1 inh	Myeloid diff MLP	HNF4A DNA FP
Cc1cc(C(=O)N2CCCC(CO)(Cc3ccc(F)cc3F)C2)nn1C (configuration not stated)	18.9	x	+	-1.6
CN1CCN(CCCNC(=O)c2ccc(/C=C3/Sc4ccccc4N(Cc4cccc(Cl)c4)C3=O)cc2)CC1	-3.5	x	+	9.1
Cc1ccc2nc(SCC(=O)c3c[nH]c4ccccc34)[nH]c2c1	21.0	0.9	+	5.6
COc1ccc(C(=O)Nc2cccc(/C(C)=N/NC(=O)c3ccc([N+](=O)[O-])cc3)c2)cc1OC	3.0	-0.5	+	-4.5
CCCc1nc(SCC(=O)N2CCN(c3ccccc3)CC2)c2c(=O)n(C)c(=O)n(C)c2n1	2.3	0.9	+	0.8
COc1cccc(NC(=O)CN(C)C(=O)c2ccc3c(c2)S(=O)(=O)N=C2CCCCCN23)c1	-3.8	1.1	i	-0.9
O=C(O)CCC(=O)NNC(=O)c1ccc([N+](=O)[O-])cc1	-5.9	-4.1	i	-2.0
N#CCCCc1cn(-c2nc3ccccc3s2)nn1	x	x	i	1.0
O=C(Nc1nccs1)c1ccc(Br)s1	-0.5	-1.4	i	-1.2
CC(C)C[C@H]1CN([C@@H](Cc2ccccc2)CN2CCC[C@H]2CN2C(=O)C(=O)NC[C@@H]2Cc2ccccc2)C(=O)C(=O)N1CCc1ccccc1	x	x	i	3.0
COc1ccc(CCN(C)CCc2ccc(OC)c(OC)c2)cc1OC	-0.3	-1.6	+	-3.4
COc1cc(C(=O)N2C[C@H]3CON(C)[C@H]3C[C@H]2c2ccc(N3CCCCC3)cc2)cc(OC)c1OC	36.9	x	i	29.2
COc1cc2c(cc1OC)CN(c1nc(CN3CCOCC3)nc3sc4c(c13)CCCC4)CC2	1.5	5.6	+	-1.1
Cc1ccc(NC(=O)Nc2ccc3c(c2)N(C)C(=O)CS3)nc1	18.0	2.1	i	11.5
CC1CC(C)CN(S(=O)(=O)c2ccc(NC(=O)c3ccc(=O)[nH]c3)cc2)C1 (configuration not stated)	0.1	x	i	-5.7
Cc1noc(C)c1C(=O)N1CCC2(CC1)Oc1ccc(F)cc1C(=O)C21CC(c2ccc(Cl)cc2)=NO1 (configuration not stated)	-14.6	-1.9	+	-7.1
CNn1cnc2ccsc2c1=O	-9.0	-0.7	i	2.9
COc1cccc(C(=O)Oc2ccc(N3C(=O)CCC3=O)c(C)c2)c1	-3.3	-3.3	i	-2.9
COc1ccc2cc(-c3ccn[nH]3)ccc2c1	-0.5	-3.5	+	-1.6
Cc1nnc(N/N=C/c2ccc(-c3ccccc3F)o2)n1N	9.7	-1.0	i	9.2
CC1CCCCC1NC(=O)CNC(=O)c1ccco1 (configuration not stated)	-7.0	-1.0	i	1.3
Cn1c(=O)c2c(nc(NCCc3ccccc3)n2Cc2ccc(F)cc2)n(C)c1=O	-1.0	1.8	i	-1.4
Cc1nn(C)c(C)c1N1C(=O)c2cccc3c(N)ccc(c23)C1=O	-243.1	-105.9	+	-90.8
O=C(CCl)NNC(=O)c1c(O)c2ccccc2[nH]c1=O	4.4	-2.3	+	1.8
CCN1/C(=C/C(C)=C/c2sc3ccccc3[n+]2CC)Sc2ccccc21	121.2*	-40.6	u	197.5*
SMILES	Rpn11 block	TPT1 inh	Myeloid diff MLP	HNF4A DNA FP
Fc1cc(F)cc(Nc2nc(Cl)nc(NC3CCCC3)n2)c1	11.6	x	i	6.7
N=c1n(Cc2ccccc2Cl)c2ccccc2n1CC(O)c1ccco1 (configuration not stated)	-8.7	5.7	i	61.1*
Cc1ccc(NC(=O)CSc2nnc(-c3ccco3)n2N)cc1F	0.8	0.0	+	3.4
CCN(C(=O)CSc1nnc(COc2cccc(C)c2)o1)c1nc(C)cs1	0.3	2.5	i	2.2
CCC1(C)N=C(N)Nc2nc3cc(C)c(C)cc3n21 (configuration not stated)	-0.7	-2.5	u	-2.1
Cn1nc(-c2ccc(Cl)cc2)c2cc(C(=O)NCCCN3CCCC3)sc21	6.4	0.4	+	-0.9
CSCC[C@H](NC(=O)OC(C)(C)C)C(=O)NCC1CCC(C(=O)N[C@@H](Cc2ccccc2)C(=O)O)CC1 (some centres not stated)	16.4	-1.8	+	8.1
Cc1cccc(C)c1NC(=O)C(c1ccccc1F)n1c(=O)c(-c2ccco2)nc2ccccc21 (configuration not stated)	x	x	i	44.9*
COc1cc2c(C#N)c(N3CCc4ccccc4C3)nc(N)c2c(N)n1	-3.1	6.2	+	1.7
O=C1NC(c2cccc3ccccc23)Nc2ccccc21 (configuration not stated)	-5.5	x	u	1.2
O=C(Nc1ccc2c(c1)OCCO2)C1CCC1	-4.1	0.1	i	68.4*
CCc1ccc([C@H]2C(C(=O)O)=C[C@@H](C(C)(C)C)N2S(=O)(=O)c2ccc(C)cc2)cc1	6.4	x	i	1.7
COc1ccccc1N1CCN(C(=O)CSc2ncccc2-c2nc3ccccc3[nH]2)CC1	31.3	13.2	i	25.0
CC1CC(C)(C)CC2(C1)NC(=O)N(CC(=O)Nc1cc(C(F)(F)F)ccc1N1CCCCC1)C2=O (configuration not stated)	0.0	x	i	4.7
Cc1ccc2[nH]c3c(c2c1)CN(C(=O)CN1CC(C)OC(C)C1)CC3 (configuration not stated)	12.2	-17.0	+	0.2
NNC(=O)c1ccc(COc2ccc([N+](=O)[O-])cc2)o1	-2.9	1.2	i	2.6
O=C(O)c1ccccc1C(=O)Nc1ccc(Oc2ccc3ccccc3c2)cc1	5.2	-2.0	+	-3.8
COc1ccccc1C1C(C#N)=C(N)N(c2cccnc2)C2=C1C(=O)CC(C)(C)C2 (configuration not stated)	-0.2	0.2	i	0.1
CCN(CC)c1ccc(NC(=O)Nc2ccc(C(C)=O)cc2)cc1	3.8	-4.4	i	2.2
Cc1ccc(-n2c(SCC(=O)NC3CCS(=O)(=O)C3)nc3ccccc3c2=O)c(C)c1 (configuration not stated)	-1.3	x	i	1.4
CC(C)C(NC(=O)Nc1ccccc1)C(=O)Nc1cccc(S(=O)(=O)N(C)C)c1 (configuration not stated)	-1.0	-1.1	i	3.6
CN(Cc1ccc(Cl)c(Cl)c1)C(=O)c1ccccc1SCC(=O)N1CCCC1	-2.5	x	i	-2.2
COc1cccc(/C=N/NC(=S)Nc2cccnc2)c1	-2.5	-1.5	i	-1.2
CCCCN1CC(COCc2ccccc2)Oc2cc(Br)ccc2S1(=O)=O (configuration not stated)	-1.3	x	i	-1.7

High-throughput results as filed in PubChem BioAssay.
